{
  "source": "PubChem BioAssay (NCI)",
  "note": "Compounds without any hit were thinned out: in the full panel of roughly 83,000, 20% have a hit.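 Results are percent growth after 48 hours of single-concentration exposure. 100 means growth as in untreated cells, lower positive values show inhibition; negative values down to -100 show cell death.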 Active and inactive are the calls of the source.",
  "data": [
    {"test_system": "NCI-H460 lung", "experiment": "NCI-60 one-dose screen, 48 h (100 = growth as untreated, 0 = no growth, -100 = all killed)", "conditions": "10 µM unless noted", "experimental": "Growth inhibition of the NCI-H460 human Non-Small Cell Lung tumor cell line is measured as a screen for anti-cancer activity. Cells are grown in 96 well plates and exposed to the test compound for 48 hours. Compounds are tested at a single concentration, which is 10^-5 M for most compounds. The reported endpoint is percent growth (GI% or GIPRCNT), where numbers from 0 - 100% represent growth inhibition, and numbers from -100% - 0 represent cell death. For example, a value of 40 represents 60% growth inhibition. A value of 0 means no net growth occurred over the course of the experiment. A value of -40 indicates 40% of cells at the beginning of the experiment died by the end of the experiment. A value of -100 means all cells are dead at the end of the experiment.\nNCI-60 Human Tumor Cell Lines Screen was performed using the standard one-dose NCI protocol, which is described in more detail at https://dtp.cancer.gov/discovery_development/nci-60/default.htm.\nCompounds with GIPRCNT values below 10 were considered active. Activity score was based on GIPRCNT using the following formula: […]\nScore is 0 for GIPRCNT values of 100 or above, 50 for GIPRCNT values of 0, and 100 for GIPRCNT values of -100.", "values": [
      {"compound": "COc1ccccc1Nc1cc(O)c2c(=O)cc(-c3ccccc3)oc2c1", "growth": "11.4% (inactive)"},
      {"compound": "O=S(=O)(O)c1cc(O)c2c(N=Nc3ccc(Nc4ccccc4)c4c(S(=O)(=O)O)cccc34)cc(S(=O)(=O)O)cc2c1", "growth": "105% (inactive)"},
      {"compound": "NC(=O)C1(N2CCCCC2)CCN(CCCC(=O)c2ccc(F)cc2)CC1", "growth": "11.9% (inactive)"},
      {"compound": "O=CNc1cc(Cl)cc(Cl)c1", "growth": "104% (inactive)"},
      {"compound": "C[C@H]1[C@H](C)CC[C@]2(CO)CC[C@]3(C)C(=CC[C@@H]4[C@@]5(C)CCCNC(C)(C)[C@@H]5CC[C@]43C)[C@H]12", "growth": "-83.3% (active)"},
      {"compound": "CC(c1ccccc1)n1ccnc1CO", "note": "(stereo not given)", "growth": "104% (inactive)"},
      {"compound": "COc1ccc(C(=O)c2cc(C)c(OC)c(C)c2)c(OC)c1O", "growth": "2.04% (active)"},
      {"compound": "COc1ccc2c(Nc3ccc(NS(C)(=O)=O)cc3)c3ccccc3nc2c1", "growth": "-21.8% (active)"},
      {"compound": "CCN(CC)CCCCCCNc1cc(OC)cc2cccnc12", "growth": "32.6% (inactive)"},
      {"compound": "O=C(O)c1ccc[n+](CC(=O)N2CCN(c3cc4c(cc3F)c(=O)c(C(=O)O)cn4C3CC3)CC2)c1", "growth": "95.6% (inactive)"},
      {"compound": "Cn1c(COC(=O)NCCc2ccccn2)nc2c(N3CCOCC3)nc(Cl)nc21", "growth": "38.3% (inactive)"},
      {"compound": "CCc1nc(C)cn1C(=O)OCc1nc2nc(Cl)nc(N3CCOCC3)c2[nH]1", "growth": "13.9% (inactive)"},
      {"compound": "C#CCn1cc(C=C2C(=O)NC(=S)NC2=O)c2cc(Cl)ccc21", "growth": "14.6% (inactive)"},
      {"compound": "CCCCCCCCCCCCCCCC(=O)OC[C@@]1(O)C[C@@]23CC[C@@H]4C(C)(C)[C@H](O)CC[C@@]4(C)[C@@H]2CC[C@H]1C3", "growth": "107% (inactive)"},
      {"compound": "CS(=O)(=O)OCCN(CCOS(C)(=O)=O)c1ccc(/C=N/Nc2ccc([N+](=O)[O-])cc2[N+](=O)[O-])cc1", "growth": "37.5% (inactive)"},
      {"compound": "Cc1cn(-c2cc(C(=O)Nc3cccc(C#Cc4cccc5[nH]nc(N)c45)c3)cc(C(F)(F)F)c2)cn1", "growth": "40.6% (inactive)"},
      {"compound": "Clc1ccc(C2CC(c3cccc(Nc4ccncc4)c3)=NN2c2ccc(Cl)cc2)cc1", "note": "(stereo not given)", "growth": "-81% (active)"},
      {"compound": "COc1cc(C2NC(c3cc(OC)c(OC)c(OC)c3)C(C#N)(C#N)C2(C#N)C#N)cc(OC)c1OC", "note": "(stereo not given)", "growth": "104% (inactive)"},
      {"compound": "O=C(Nc1ccc2cc3ccc(NC(=O)N4CCCCCC4)cc3nc2c1)N1CCCCCC1", "growth": "-55.6% (active)"},
      {"compound": "CC(=O)O[C@]1(C(C)=O)CC[C@H]2[C@@H]3C=C(Cl)C4=CC(=O)CC[C@]4(C)[C@H]3CC[C@@]21C", "growth": "105% (inactive)"},
      {"compound": "C=C1C(=O)O[C@H]2[C@H]1CC/C(CNC(=O)/C=C/c1ccccc1F)=C\\CC[C@@]1(C)O[C@@H]21", "growth": "56.2% (inactive)"},
      {"compound": "COc1cnccc1-c1nc2ccc3[nH]ncc3c2c2c1CCCC2", "growth": "44.7% (inactive)"},
      {"compound": "COc1ccc(C(=O)c2cc3c(N)c(C(=O)Nc4cccc(Cl)c4C)sc3nc2C)cc1", "growth": "6.21% (active)"},
      {"compound": "COc1cc(COC(=O)CCCCC[P+](c2ccccc2)(c2ccccc2)c2ccccc2)c(OC)c2c1OCO2", "growth": "64.5% (inactive)"},
      {"compound": "O=C(Nc1cccc(Cl)c1)Oc1c(Br)c(Br)c(Br)c(Br)c1Br", "growth": "99.7% (inactive)"},
      {"compound": "COc1cc(-c2cc(=O)oc3cc(O)ccc23)c(OC)c2c1OCO2", "growth": "88.9% (inactive)"},
      {"compound": "COc1ccc2c(c1)OC13Oc4cc(OC)ccc4C=C1CCCC3=C2", "growth": "14.3% (inactive)"},
      {"compound": "ClCC1(Cn2cnc3c(Cl)nc(Cl)nc32)COC1", "growth": "86.5% (inactive)"},
      {"compound": "COc1ccc(NC(=O)c2sc3nc(C)c(C(O)c4ccc(OC)cc4)cc3c2N)cc1", "note": "(stereo not given)", "growth": "9.03% (active)"},
      {"compound": "CN1CCCC1=Nc1ccccc1", "growth": "111% (inactive)"},
      {"compound": "CCCCCCN(C)Cc1ccc(OCCOc2ccc(CN(C)CCCCCC)cc2)cc1", "growth": "-77.5% (active)"},
      {"compound": "CC[C@@]12C=CCN3CC[C@]4(c5cc(NC(=O)COc6cc(OCC(=O)Nc7cc8c(cc7OC)N(C)[C@H]7[C@@](O)(C(=O)OC)[C@H](OC(C)=O)[C@]9(CC)C=CCN%10CC[C@]87[C@@H]%109)cc7oc(-c8ccccc8)cc(=O)c67)c(OC)cc5N(C)[C@@H]4[C@](O)(C(=O)OC)[C@H]1OC(C)=O)[C@H]32", "growth": "0.985% (active)"},
      {"compound": "CCCCCCCCCCCCCCCC(=O)OC[C@@]1(O)C[C@@]23CC[C@@H]4C(C)(C)CCC[C@@]4(C)[C@@H]2CC[C@H]1C3", "growth": "98.4% (inactive)"},
      {"compound": "FC(F)(F)c1cccc(Oc2ccc(Nc3ncnc4ccc(OCCCN5CCOCC5)cc34)cc2Cl)c1", "growth": "14.2% (inactive)"},
      {"compound": "COc1ccc(C(=O)c2cc3c(N)c(C(=O)Nc4cccc(Cl)c4)sc3nc2C)cc1", "growth": "13.1% (inactive)"},
      {"compound": "COc1cc(NCCCN(CC(C)C)C2CCCC2)c2ncccc2c1", "growth": "54.8% (inactive)"},
      {"compound": "C=C(C)[C@@H]1CC[C@]2(C(=O)O)CC[C@]3(C)[C@H](CC[C@@H]4[C@@]5(C)C[C@@H](CC#Cc6ccc(Br)cc6)C(=O)C(C)(C)[C@@H]5CC[C@]43C)[C@@H]12", "growth": "42.3% (inactive)"},
      {"compound": "CC1CCN(C(=O)OCc2nc3nc(Cl)nc(N4CCOCC4)c3[nH]2)CC1", "growth": "10.5% (inactive)"},
      {"compound": "COc1ccc(/C=N/NC(=O)c2cccc3cc[nH]c23)cc1O", "growth": "7.44% (active)"},
      {"compound": "NC(=S)N/N=C/c1ccc(OC(=O)COc2cc(Cl)c(Cl)cc2Cl)cn1", "growth": "79.9% (inactive)"}
    ]}
  ]
}
